Test results reported in PubChem BioAssay AID1159580 (chemical genetic matrix, 2015).
Values joined by “and” are separate entries in the source; they are usually repeats but may differ in a detail not shown here. Identical values can stand only once. In all, about 5,500 compounds went through this assay and about 2,000 (36%) were called active. Roughly 18% stayed inconclusive and do not appear here. No stated cut-off is given here; in the data, active means normalized growth mostly below about 0.91 (no sharp cut-off); inconclusive means no clear call, values can overlap the other calls; inactive means mostly above about 0.92. Some of the results follow.

Assay: chemical genetic growth profiling, strain panel (AID 1159580);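 further: tested at 20 µM; growth read once vehicle control cultures reached saturation at 30 °C; 1 = growth at the plate median or of vehicle wells; lower values mean less growth of the strain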
Details: growth OD

Measured: normalized growth

NC(Cc1ccc(Cl)cc1)C(=O)O (centres undefined)
inactive: S. cerevisiae deletion strains, locus YJR075W, strain HOC1, hits give low values 0.999 and 1.06 | S. cerevisiae deletion strains, locus YKL009W, strain mrt4, hits give low values 1.03 | S. cerevisiae deletion strains, locus YKL068W, hits give low values 0.994 | S. cerevisiae deletion strains, locus YKL085W, strain MDH1 (second series), hits give low values 0.994 | S. cerevisiae deletion strains, locus YKL085W, strain MDH1, hits give low values 0.994 | S. cerevisiae deletion strains, locus YKL160W, strain elf1, hits give low values 0.996 | S. cerevisiae deletion strains, locus YKL190W, strain CNB1, hits give low values 0.991 | S. cerevisiae deletion strains, locus YKR001C, strain vps1, hits give low values 1.02 | S. cerevisiae deletion strains, locus YKR026C, strain gcn3, hits give low values 1 | S. cerevisiae deletion strains, locus YKR091W, strain srl3, hits give low values 0.993 | S. cerevisiae deletion strains, locus YLL001W, strain dnm1, hits give low values 0.984 | S. cerevisiae deletion strains, locus YLL026W, hits give low values 0.999 | S. cerevisiae deletion strains, locus YLL041C, strain sdh2, hits give low values 1 | S. cerevisiae deletion strains, locus YLR027C, strain aat2, hits give low values 0.999 | S. cerevisiae deletion strains, locus YLR039C, strain RIC1, hits give low values 0.994 | S. cerevisiae deletion strains, locus YLR058C, strain SHM2, hits give low values 0.981 | S. cerevisiae deletion strains, locus YLR102C, strain apc9, hits give low values 0.998 | S. cerevisiae deletion strains, locus YLR113W, strain HOG1, hits give low values 0.971 | S. cerevisiae deletion strains, locus YLR221C, strain rsa3, hits give low values 0.996 | S. cerevisiae deletion strains, locus YLR258W, strain gsy2, hits give low values 0.988 | S. cerevisiae deletion strains, locus YLR262C, strain YPT6 (second series), hits give low values 1.02 | S. cerevisiae deletion strains, locus YLR262C, strain YPT6, hits give low values 0.955 | S. cerevisiae deletion strains, locus YLR268W, strain sec22, hits give low values 1 | S. cerevisiae deletion strains, locus YLR320W, strain mms22, hits give low values 0.996 | S. cerevisiae deletion strains, locus YLR330W, strain CHS5, hits give low values 0.992 | S. cerevisiae deletion strains, locus YLR342W, strain FKS1 (second series), hits give low values 1.02 | S. cerevisiae deletion strains, locus YLR342W, strain FKS1, hits give low values 0.999 | S. cerevisiae deletion strains, locus YLR357W, strain rsc2, hits give low values 0.977 | S. cerevisiae deletion strains, locus YLR370C, strain arc18, hits give low values 1 | S. cerevisiae deletion strains, locus YLR371W, strain rom2, hits give low values 0.993 | S. cerevisiae deletion strains, locus YLR384C, strain iki3, hits give low values 0.986 | S. cerevisiae deletion strains, locus YLR418C, strain cdc73, hits give low values 1.04 | S. cerevisiae deletion strains, locus YML016C, strain PPZ1, hits give low values 0.986 | S. cerevisiae deletion strains, locus YML032C, strain rad52, hits give low values 0.983 | S. cerevisiae deletion strains, locus YML120C, strain ndi1, hits give low values 0.993 | S. cerevisiae deletion strains, locus YML124C, strain tub3, hits give low values 0.998 | S. cerevisiae deletion strains, locus YMR058W, strain fet3, hits give low values 1.02 | S. cerevisiae deletion strains, locus YMR078C, strain ctf18, hits give low values 0.992 | S. cerevisiae deletion strains, locus YMR125W, strain sto1, hits give low values 0.993 | S. cerevisiae deletion strains, locus YMR129W, hits give low values 0.995 | S. cerevisiae deletion strains, locus YMR205C, strain PFK2, hits give low values 0.991 | S. cerevisiae deletion strains, locus YMR223W, strain ubp8, hits give low values 1.01 | S. cerevisiae deletion strains, locus YMR231W, strain pep5, hits give low values 0.993 | S. cerevisiae deletion strains, locus YMR263W, strain SAP30, hits give low values 0.991 and 0.983 | S. cerevisiae deletion strains, locus YMR307W, strain GAS1, hits give low values 1.06 | S. cerevisiae deletion strains, locus YNL067W, strain RPL9B, hits give low values 0.986 | S. cerevisiae deletion strains, locus YNL071W, strain lat1, hits give low values 1 | S. cerevisiae deletion strains, locus YNL128W, strain TEP1, hits give low values 0.976 | S. cerevisiae deletion strains, locus YNL153C, strain GIM3, hits give low values 0.983 and 1.07 | S. cerevisiae deletion strains, locus YNL175C, strain NOP13, hits give low values 0.986 | S. cerevisiae deletion strains, locus YNL183C, strain NPR1, hits give low values 0.891 | S. cerevisiae deletion strains, locus YNL209W, strain ssb2, hits give low values 1 | S. cerevisiae deletion strains, locus YNL224C, strain SQS1, hits give low values 1.01 | S. cerevisiae deletion strains, locus YNL233W, strain BNI4, hits give low values 0.991 | S. cerevisiae deletion strains, locus YNL248C, strain rpa49, hits give low values 1.01 | S. cerevisiae deletion strains, locus YNL250W, strain rad50, hits give low values 0.988 | S. cerevisiae deletion strains, locus YNL271C, strain bni1, hits give low values 1 | S. cerevisiae deletion strains, locus YNL298W, strain CLA4, hits give low values 0.985 | S. cerevisiae deletion strains, locus YNL307C, strain MCK1, hits give low values 1.01 | S. cerevisiae deletion strains, locus YNL322C, strain KRE1 (second series), hits give low values 0.983 | S. cerevisiae deletion strains, locus YNL322C, strain KRE1, hits give low values 0.989 | S. cerevisiae deletion strains, locus YNR049C, strain mso1, hits give low values 1 | S. cerevisiae deletion strains, locus YNR052C, strain pop2, hits give low values 0.986 | S. cerevisiae deletion strains, locus YOL006C, strain TOP1, hits give low values 0.991 | S. cerevisiae deletion strains, locus YOL012C, strain htz1 1.95 | S. cerevisiae deletion strains, locus YOL147C, strain pex11, hits give low values 1.01 | S. cerevisiae deletion strains, locus YOR001W, strain rrp6, hits give low values 1 | S. cerevisiae deletion strains, locus YOR061W, strain CKA2, hits give low values 0.97 | S. cerevisiae deletion strains, locus YOR069W, strain VPS5, hits give low values 0.997 | S. cerevisiae deletion strains, locus YOR070C, strain gyp1, hits give low values 0.988 | S. cerevisiae deletion strains, locus YOR080W, strain dia2, hits give low values 0.992 | S. cerevisiae deletion strains, locus YOR083W, strain WHI5, hits give low values 1.02 | S. cerevisiae deletion strains, locus YOR106W, strain vam3, hits give low values 0.987 | S. cerevisiae deletion strains, locus YOR136W, strain idh2, hits give low values 0.995 | S. cerevisiae deletion strains, locus YOR144C, strain elg1, hits give low values 1 | S. cerevisiae deletion strains, locus YOR184W, strain ser1, hits give low values 1 | S. cerevisiae deletion strains, locus YOR231W, strain MKK1, hits give low values 0.991 | S. cerevisiae deletion strains, locus YOR265W, strain rbl2, hits give low values 0.986 | S. cerevisiae deletion strains, locus YOR270C, strain vph1, hits give low values 1.02 | S. cerevisiae deletion strains, locus YOR290C, strain snf2, hits give low values 0.965 | S. cerevisiae deletion strains, locus YOR316C, strain cot1, hits give low values 0.993 | S. cerevisiae deletion strains, locus YPL051W, strain arl3, hits give low values 0.992 | S. cerevisiae deletion strains, locus YPL055C, strain LGE1, hits give low values 0.976 | S. cerevisiae deletion strains, locus YPL078C, strain atp4, hits give low values 1 | S. cerevisiae deletion strains, locus YPL106C, strain sse1, hits give low values 0.97 | S. cerevisiae deletion strains, locus YPL240C, strain hsp82, hits give low values 1 | S. cerevisiae deletion strains, locus YPL241C, strain CIN2, hits give low values 0.995 and 1.01 | S. cerevisiae deletion strains, locus YPL256C, strain CLN2, hits give low values 0.969 | S. cerevisiae deletion strains, locus YPR119W, strain clb2, hits give low values 0.993 | S. cerevisiae deletion strains, locus YPR141C, strain kar3, hits give low values 0.992 | S. cerevisiae deletion strains, locus YPR163C, strain tif3, hits give low values 1 | S. cerevisiae deletion strains, locus YPR167C, strain met16, hits give low values 0.996 | S. cerevisiae deletion strains, strain wtn01, hits give low values 0.99 | S. cerevisiae strains, strain wild type, hits give low values 0.998
